Results: PubChem BioAssay (NCI)
The panel holds about 83,000 compounds, 20% with a hit somewhere; the sample as a whole holds those more often.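 Plates (96-well) were seeded with cells, treated with compound at one concentration, and incubated for 48 hours before percent growth was determined.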 Values without a mark were called inactive. Active and inactive are the calls of the source. The calls were made as follows: active = growth percent below 10; inactive = the rest.

Assays:
Experiment in all cases: NCI-60 one-dose screen, 48 h (100 = growth as untreated, 0 = no growth, -100 = all killed)
Conditions in all cases: 10 µM unless noted
HCT-15 colon = test system: HCT-15 colon
HT29 colon = test system: HT29 colon
SNB-75 CNS = test system: SNB-75 CNS
SNB-19 CNS = test system: SNB-19 CNS
U251 CNS = test system: U251 CNS
PC-3 prostate = test system: PC-3 prostate
SK-MEL-5 melanoma = test system: SK-MEL-5 melanoma
UACC-62 melanoma = test system: UACC-62 melanoma
LOX IMVI melanoma = test system: LOX IMVI melanoma
SK-MEL-28 melanoma = test system: SK-MEL-28 melanoma
SK-MEL-2 melanoma = test system: SK-MEL-2 melanoma
EKVX NSCLC = test system: EKVX NSCLC
SN12C renal = test system: SN12C renal
TK-10 renal = test system: TK-10 renal
ACHN renal = test system: ACHN renal
CAKI-1 renal = test system: CAKI-1 renal
A498 renal = test system: A498 renal
CCRF-CEM leukemia = test system: CCRF-CEM leukemia
MOLT-4 leukemia = test system: MOLT-4 leukemia
UO-31 renal = test system: UO-31 renal

SMILES	growth (HCT-15 colon)	growth (HT29 colon)	growth (SNB-75 CNS)	growth (SNB-19 CNS) [%]	growth (U251 CNS) [%]	growth (PC-3 prostate)	growth (SK-MEL-5 melanoma)	growth (UACC-62 melanoma)	growth (LOX IMVI melanoma)	growth (SK-MEL-28 melanoma)	growth (SK-MEL-2 melanoma)	growth (EKVX NSCLC) [%]	growth (SN12C renal)	growth (TK-10 renal)	growth (ACHN renal)	growth (CAKI-1 renal)	growth (A498 renal) [%]	growth (CCRF-CEM leukemia)	growth (MOLT-4 leukemia)	growth (UO-31 renal) [%]
O=C(/C(=C\c1ccc([N+](=O)[O-])cc1)S(=O)Cc1ccc(F)cc1)c1ccc(F)cc1 (stereo not drawn)	2.57% (active)	-55% (active)	72.1%	41	10.3	7.46% (active)	76.7%	-22.4% (active)	-52.1% (active)	23.2%	78%	84.2	-43.7% (active)	25.8%	-7.56% (active)	44.3%	82.2	0.265% (active)	5.93% (active)	–
CN1CCC(=C(c2ccccc2)c2ccccc2)C(c2ccccc2)C1 (stereo not drawn)	82.5%	82.9%	88%	95.5	93.3	93.6%	101%	97.1%	86%	110%	102%	89	99.4%	96.2%	93.1%	–	–	105%	92.1%	–
CCCCCC(=O)Oc1ccc(/C(=C(/C)Cc2ccc(OC)cc2)c2ccc(OCCCN(C)C)cc2)cc1	24.6%	10.8%	77%	84.1	56.2	86.2%	63.5%	47.7%	50.7%	-1.63% (active)	114%	88.7	79.5%	100%	91.9%	78.3%	–	68.1%	53.5%	–
C=C1C(=O)O[C@H]2[C@H]1CC/C(COC(=O)NCc1c[nH]c3ccc(F)cc13)=C\CC[C@@]1(C)O[C@@H]21	-63.9% (active)	-50.2% (active)	26.4%	39.5	18.7	32%	-14.9% (active)	-75.1% (active)	-83.4% (active)	-62.5% (active)	28.6%	10.6	-64.4% (active)	-15.1% (active)	-84.1% (active)	-87.3% (active)	–	-8.32% (active)	3.81% (active)	–
O=C(/C(=C/c1ccc([N+](=O)[O-])cc1)SCc1ccc(F)cc1)c1ccc(F)cc1	37.2%	22%	96.8%	68.4	37.5	78.3%	95.4%	63.7%	32%	103%	90.4%	101	82.4%	79.4%	91.1%	–	79.4	7.75% (active)	21.9%	–
CCCCCCCC(=O)OCC/C=C/C1OC1C1OC(=O)/C=C\C=C\C(=O)N(C(C)=O)C(=O)/C=C(/C)CCC2OC2C1OC(=O)NC(C)=O (stereo not drawn)	84.1%	50.8%	79.3%	179	69.8	84.5%	67.5%	68%	54%	87.1%	89.8%	83.5	63.2%	37.5%	29.2%	71%	90.7	–	–	–
COc1cc(OC)cc(C(=O)C[n+]2cccc3cc[nH]c32)c1	108%	97.1%	86.9%	93.1	102	96.5%	97.3%	89.8%	93.8%	100%	103%	98	87.3%	–	–	89%	92.1	99.2%	105%	71.2
COc1ccc(C(=O)c2nc3ccccc3n2CC(=O)c2ccc(Cl)cc2)cc1	17.4%	16.1%	1.37% (active)	48.2	22.7	34.9%	20.5%	13.2%	39.2%	45.5%	63.5%	86	45.5%	–	48.6%	–	72.5	13.8%	17.2%	45.6
CCCCCCCCO/N=C\c1c2c(O)c3c(O)c(C)c4c(c3c1O)C(=O)C(C)(O/C=C\C(OC)C(C)C(OC(C)=O)C(C)C(O)C(C)C(O)C(C)/C=C\C=C(\C)C(=O)N2)O4 (stereo not drawn)	19.1%	2.82% (active)	36%	29.2	13.7	13.1%	17.7%	26.2%	30.2%	51.5%	-31.4% (active)	22.5	21.8%	30%	25%	–	–	19.8%	12.9%	–
CCCCCN1C=C/C(=C\C(=O)N2CCCc3ccccc32)c2ccccc21	102%	73.2%	108%	93.9	87.6	86.7%	92.7%	75.2%	87.3%	104%	90.9%	76.4	89.9%	105%	106%	80.3%	–	69.7%	78.5%	–
O=C(Nc1ccc(NC(=O)c2cc(=O)[nH]c3ccccc23)cc1)Nc1cccc(Cl)c1	103%	88.4%	74.4%	95.2	89.4	76.5%	92.9%	84.6%	87.7%	109%	101%	85.2	88.8%	90.2%	97.6%	78.1%	–	77.1%	79.7%	–
O=C(Nc1ncc(Cc2cc(Cl)ccc2Cl)s1)c1cccs1	23.5%	24.3%	72.5%	72.9	51.8	53.4%	42.9%	36.7%	43.3%	63.7%	50.5%	64	65.4%	68.4%	60.8%	42.4%	–	49.6%	63.2%	–
O=S(=O)(NCCCNc1nccc(-c2c(-c3cccc(O)c3)nc3occn23)n1)c1ccc(Cl)cc1	98.7%	36.3%	92%	108	102	82.7%	39.8%	9.05% (active)	44.4%	30.3%	52.5%	99.6	71.5%	–	81%	75.9%	–	73.2%	71.3%	89.8
Cc1ccc(/C=C(/C#N)n2nnc3cccc(F)c32)cc1	5.46% (active)	9.94% (active)	-35.7% (active)	16.2	13.9	20.8%	-55.2% (active)	13.2%	-14.7% (active)	52.4%	14.6%	37.6	12.7%	25.5%	18.5%	20.1%	–	4.82% (active)	5.52% (active)	–
OC(c1cccc(C(F)(F)F)c1)c1cnccc1NC1CCCCC1 (stereo not drawn)	81.3%	37.9%	72.1%	89.3	76	69.4%	69.6%	74%	82.4%	98.4%	92.6%	77.6	73.5%	82.7%	87.2%	69.5%	–	62%	71.6%	–
